According to PMC4336329 (PLoS ONE, 2015):
Among all 310,000 compounds or so, about 14,000 (4.5%) showed an effect of 50% or more. Effects have a minus sign here. The sample holds strong results, similar compounds and a random draw of the others, so the mix is not that of the screen.

target: human ether-à-go-go-related gene (hERG) potassium channel (human, UniProt Q12809); assay: primary screen, population patch clamp on CHO cells stably expressing hERG; higher = less effect of the substance
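Further: peak tail current of the secondary pulse compared with the same well before compound.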

Sequence of human ether-à-go-go-related gene (hERG) potassium channel (Q12809 whole entry, looked up): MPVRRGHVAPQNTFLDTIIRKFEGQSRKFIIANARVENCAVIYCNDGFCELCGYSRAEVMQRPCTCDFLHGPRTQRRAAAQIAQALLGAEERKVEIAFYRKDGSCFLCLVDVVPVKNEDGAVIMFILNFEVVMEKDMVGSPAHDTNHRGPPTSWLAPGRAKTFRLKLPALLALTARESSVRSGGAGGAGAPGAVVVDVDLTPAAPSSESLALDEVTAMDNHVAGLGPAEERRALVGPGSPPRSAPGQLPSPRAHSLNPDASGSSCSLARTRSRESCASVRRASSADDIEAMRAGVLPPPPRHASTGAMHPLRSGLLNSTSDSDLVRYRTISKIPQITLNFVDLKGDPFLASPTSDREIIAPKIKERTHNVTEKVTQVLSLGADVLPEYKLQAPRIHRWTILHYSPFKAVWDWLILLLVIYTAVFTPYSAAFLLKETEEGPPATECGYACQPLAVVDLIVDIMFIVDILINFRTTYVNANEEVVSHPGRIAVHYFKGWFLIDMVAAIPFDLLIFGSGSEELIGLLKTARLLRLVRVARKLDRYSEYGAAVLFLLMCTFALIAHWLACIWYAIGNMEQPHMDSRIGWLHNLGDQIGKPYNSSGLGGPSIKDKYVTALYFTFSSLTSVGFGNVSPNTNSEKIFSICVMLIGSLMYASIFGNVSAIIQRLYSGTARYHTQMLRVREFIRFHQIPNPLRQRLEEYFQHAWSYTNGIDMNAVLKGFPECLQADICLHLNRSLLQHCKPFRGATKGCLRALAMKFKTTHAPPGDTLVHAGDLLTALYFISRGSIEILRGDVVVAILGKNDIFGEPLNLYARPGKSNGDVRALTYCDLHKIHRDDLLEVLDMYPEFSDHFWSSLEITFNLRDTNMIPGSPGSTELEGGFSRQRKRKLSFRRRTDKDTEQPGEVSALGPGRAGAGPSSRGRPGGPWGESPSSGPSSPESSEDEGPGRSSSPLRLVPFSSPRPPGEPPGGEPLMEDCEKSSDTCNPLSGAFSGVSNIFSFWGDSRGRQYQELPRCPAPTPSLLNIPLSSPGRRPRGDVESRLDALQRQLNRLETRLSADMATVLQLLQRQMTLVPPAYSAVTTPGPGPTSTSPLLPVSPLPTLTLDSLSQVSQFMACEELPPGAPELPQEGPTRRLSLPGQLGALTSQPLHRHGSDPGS

Row | SMILES | hERG current change (%, negative = inhibition) at 10uM [%]
1 | COCCN1CN(S(=O)(=O)c2ccccc2)c2nc3ccccc3nc21 | -16.7
2 | CSc1ccc(CN(C)CCc2ccccn2)cc1.O=C(O)C(=O)O | -64.4
3 | Cn1nc(C(=O)Nc2ccccc2)c2c1-c1ccccc1S(=O)(=O)C2 | -0.138
4 | C[C@]12CCC3C(CC[C@H]4CC(O)CC[C@]34C)C1CC/C2=N/O (stereo partly drawn) | 13.3
5 | CCOC(=O)N1CCN(C(=O)C2CCCN(S(=O)(=O)c3ccc(F)cc3)C2)CC1 (stereo not drawn) | -10.1
6 | Cc1cc(=O)n2nc(N3CCC(C(=O)NCc4ccc(F)cc4)CC3)sc2n1 | -55.5
7 | O=C(Nc1ccc(N2CCCC2)c(Cl)c1)c1ccc2c(c1)OCCO2 | 11.8
8 | O=C(NCc1ccc(Cl)cc1)C1CCCN(c2cnccn2)C1 (stereo not drawn) | -66.5
9 | COC(=O)c1cc2occc2n1CC(=O)Nc1ccc(OC)c(OC)c1OC | 0.151
10 | CNCC(=O)N1CCN(c2ncc(C(F)(F)F)cc2Cl)CC1.Cl | -22.3
11 | Br.COc1ccc(-c2nc(NC3=NCCCCC3)sc2C)cc1 | -26.6
12 | CCc1ccc(C2C(=O)c3ccccc3C2=O)cc1 | -3.18
13 | C/C(=N\NC(=S)Nc1c(C)cccc1C)c1cc2ccccc2o1 | 15.1
14 | O=C(O)C(=O)O.OCCN1CCN(c2cc(-c3ccccc3)c3ccccc3n2)CC1 | -63.3
15 | CC(NCC(O)c1ccc([N+](=O)[O-])cc1)C12CC3CC(CC(C3)C1)C2 (stereo not drawn) | -69.4
16 | COc1ccc(-n2nc(C(=O)NCC(=O)NCCCN3CCOCC3)c3ccccc3c2=O)cc1Cl | -12.6
17 | COc1cc2[nH]c(=S)n(Cc3ccccc3)c(=O)c2cc1OC | 11.4
18 | CCCCNc1ccc(S(=O)(=O)c2cccc([N+](=O)[O-])c2)cc1[N+](=O)[O-] | -22.2
19 | O=C(CSc1nc2c(cnn2-c2ccc(F)cc2)c(=O)[nH]1)N1CCCc2ccccc21 | 10.1
20 | C=CCCCCCCCCC(=O)N1CCN(c2cc3c(cc2F)c(=O)c(C(=O)O)cn3CC)CC1 | 5.07
21 | O=C(O)CCc1cccnc1 | 7.55

Row | SMILES | hERG current change (%, negative = inhibition) at 10uM [%]
22 | CCN(Cc1ccccc1)C(=O)CN1C(=O)c2ccccc2S1(=O)=O | -3.97
23 | Cc1ccc(NC(=O)C(=O)NCC2CCN(C(=O)c3cccc([N+](=O)[O-])c3)CC2)cc1 | -16.5
24 | CCOc1cc(S(=O)(=O)NCCCn2ccnc2)ccc1Cl | -64
25 | Cc1ccc(-c2nnc3c4ccccc4c(C)nn23)cc1S(=O)(=O)N1CCN(C)CC1 | -6.7
26 | O=C(NCC1CCCO1)c1cccc2ccccc12 (stereo not drawn) | 21.2
27 | CSc1cccc(NC(=S)N(CCCN2CCCC(C)C2)Cc2cccs2)c1 (stereo not drawn) | -75.6
28 | COc1ccc2sc(N(CCN(C)C)C(=O)c3cc(Cl)sc3Cl)nc2c1.Cl | -0.167
29 | O=C(CC1C(=O)NCCN1Cc1ccccc1)NCCN1CCCCC1=O (stereo not drawn) | 19.1
30 | N#CC1=C(SCC(=O)Nc2cccc3cccnc23)NC(=O)C(C#N)C12CCCCC2 (stereo not drawn) | -20.7
31 | CN1c2ccsc2/C(=N/NC(=O)c2c(F)cccc2F)CS1(=O)=O | 4.31
32 | O=C(Cn1ncc2c3ccccc3n(Cc3ccccc3F)c2c1=O)N1CCC2(CC1)OCCO2 | -72.8
33 | Cc1ccc(NC(=O)CN(C)C(=O)CSc2nc3ccccc3o2)cc1 | -20.5
34 | COc1cccc(/C=C/C(=O)Nc2ccccc2N2CCOCC2)c1 | -15.4
35 | Clc1nc(CN2CCCCC2)nc2sc3c(c12)CCC3 | -33.6
36 | Cn1c(=O)[nH]c(=O)c2c1nc(CN1CCN(c3ccccc3F)CC1)n2CCCc1ccccc1 | -33.7
37 | Cc1sc2ncnc(Nc3ccccc3)c2c1C | 2.79
38 | O=C(c1cc([N+](=O)[O-])ccc1N1CCOCC1)N1CCN(c2ccccc2)CC1 | -32.3
39 | Cc1cc(NS(=O)(=O)c2ccc(NC(=O)CSc3nnc(-c4ccco4)n3C)cc2)nc(C)n1 | 5.75
40 | O=C(NCc1ccco1)C1CCC(N2C(=O)c3ccccc3C2=O)CC1 (stereo not drawn) | 1.59
41 | COc1ccc(NC(=O)C2CCN(c3cnccn3)CC2)cc1OC | 15.5
42 | CC1Cc2ccccc2N1S(=O)(=O)c1cccc(C(=O)NCc2ccccn2)c1 (stereo not drawn) | -67.6

Row | SMILES | hERG current change (%, negative = inhibition) at 10uM [%]
43 | CCCOc1ccc(C(=O)N2CCN(c3ccc(NC(=O)CC)cc3Cl)CC2)cc1 | -77
44 | CCOc1cc(NC(=S)NCC(C)C)c(OCC)cc1NC(=O)c1cccs1 | 13.2
45 | O=C(CN1CCC(n2nnc3cc(C(F)(F)F)ccc32)CC1)NCc1cccs1 | -74.5
46 | O=C(CCc1nnc(CCCCc2ccccc2)o1)N1CCCCC1CCO (stereo not drawn) | -1.73
47 | Cc1ccc2cc(/C=N/NC(=O)c3ccccc3[N+](=O)[O-])c(Cl)nc2c1 | -5.33
48 | COc1cccc(-c2nc(C(=O)NCC3CCCO3)cc3c2[nH]c2ccccc23)c1 (stereo not drawn) | -26.4
49 | O=C(CCc1nnc2n(CCc3ccccc3)c(=O)c3ccccc3n12)NCCCN1CCCCC1 | -77.6
50 | CSc1ccc(CCCCCCOC(=O)C(C)(C)C)cc1 | 3.95
51 | Cc1nc2ccccc2n1C1CCN(Cc2nnnn2CCc2ccccc2)CC1.Cl | -68.6
52 | C[C@]12CC[C@@H](O)C[C@@H]1CC[C@@H]1[C@@H]2CC[C@]2(C)C(=O)CC[C@@H]12 | 5.99
53 | O=C(NCC(c1cccs1)N1CCOCC1)c1cn(-c2ccccc2)nc1-c1ccc(F)cc1 (stereo not drawn) | -1.67
54 | CC(=O)c1c(C)[nH]c(C(=O)COC(=O)COc2ccccc2F)c1C | -3.3
55 | O=[N+]([O-])c1ccccc1S(=O)(=O)Oc1ccc(C(=S)N2CCOCC2)cc1 | -75
56 | COc1ccc(/C(N)=N/O)cc1O | 5.51
57 | COc1ccc2c(c1)CCc1c(C(=O)Nc3cc(C)n(Cc4ccc(Cl)cc4)n3)noc1-2 | -30.5
58 | CC1=C(C(=O)Nc2ccccn2)C(c2ccccc2)n2ncnc2N1 (stereo not drawn) | 13.7
59 | CN1CCN(c2ccccc2NC(=O)COc2ccccc2)CC1 | -48.4
60 | CC(=O)Nc1ccc(S(=O)(=O)N(C)CC(=O)OCC(=O)N(C)C2CCS(=O)(=O)C2)cc1 (stereo not drawn) | 18.8
61 | CCOC(=O)C1CCCN(C(=O)c2cc(Nc3ccc(OC)cc3)nc3ccccc23)C1 (stereo not drawn) | -15
62 | COc1ccc(CNCc2c(C(=O)N(C)C)nc3ccc(Cl)cn23)c(OC)c1 | -11.1
63 | O=C(c1ccco1)N1CCN(C(=O)c2cc(-c3ccncc3)nc3ccc(Br)cc23)CC1 | -72.7

Row | SMILES | hERG current change (%, negative = inhibition) at 10uM [%]
64 | O=C(N1CCN(c2ccc(F)cc2)CC1)C1(c2cccs2)CCOCC1 | -33
65 | COC(=O)c1ccc2c(=O)n(CC3CCCO3)c(SCC(=O)Nc3ccccc3OC)nc2c1 (stereo not drawn) | -4.41
66 | O=C1c2ccccc2C(=O)N1CCCCSc1nnnn1-c1ccccc1 | -51.7
67 | Cc1cc(OCC(=O)N2C[C@H]3C[C@@H](C2)c2cccc(=O)n2C3)c2c(C)c(C)c(=O)oc2c1 | 0.123
68 | CCOC(=O)C1(Cc2ccccc2Cl)CCN(Cc2csc(C(C)=O)c2)CC1 | -12.3
69 | COC(=O)c1ccc(CNC(=O)C2CCC(=O)N(Cc3cccc(F)c3)C2)cc1 (stereo not drawn) | -12.7
70 | O=C(Cn1c(CN2CCCCC2)nc2ccccc2c1=O)NCc1ccco1 | -15.4
71 | COc1ccc(-c2[nH]ncc2CN(Cc2nccn2C)C(C)C)c(F)c1 | -39.7
72 | COC(=O)C(C)n1cnc2c(nnn2Cc2ccc(Cl)cc2)c1=O (stereo not drawn) | -16.4
73 | Cc1ccc(S(=O)(=O)N2CCN3CCCC3C2)cc1 (stereo not drawn) | -6.76
74 | Cc1cc([N+](=O)[O-])cc(C)c1OCC(=O)N/N=C/c1ccc(OC(=O)c2ccccc2Br)cc1 | 4.23
75 | CN(C)CCCN(C(=O)c1ccc(S(=O)(=O)N2CCCCCC2)cc1)c1nc2c(F)cccc2s1.Cl | -66.2
76 | Cc1cc(NC(=O)c2cccc(S(=O)(=O)N3CCOCC3)c2)c2ccccc2n1 | -16.2
77 | Cc1ccc(C(=O)NC2CCCN(c3ccc(C(F)(F)F)cn3)C2)cn1 (stereo not drawn) | -2.75
78 | Cc1ccc(S(=O)(=O)NCC(=O)OCN2C(=O)c3ccccc3C2=O)cc1 | 5.91
79 | CCCCn1c(SCC(=O)Nc2ccc3c(c2)CCC3)nc2ccccc2c1=O | -33.6
80 | COc1ccc2ccc(OCC(=O)N3c4ccccc4NC(=O)CC3C)cc2c1 (stereo not drawn) | -21.2
81 | O=C(CCNS(=O)(=O)c1cccc2nsnc12)NC1CCCc2ccccc21 (stereo not drawn) | 9.49
82 | CC(C(O)c1ccc(O)cc1)N1CCC(Cc2ccccc2)CC1.O.O=C(O)C(O)C(O)C(=O)O (stereo not drawn) | -65.4
83 | CCc1ncc(CN2CCCC(C(=O)Nc3cccc(-c4cccc(C)c4)c3)C2)cn1 (stereo not drawn) | -48.8
84 | C=CCn1c(C2CC(=O)N(c3ccc(C)cc3)C2)nc2ccccc21 (stereo not drawn) | -58.4
